Laboratory results: PubChem BioAssay AID1478 (National Center for Advancing Translational Sciences (NCATS), 2009)
In all, about 200,000 compounds went through this assay and about 860 (0.43%) were called active. Only a selection was taken, and actives are over-represented in it overall. Unmarked numbers belong to inactive results. Calls follow the shape of the dose curve; as a rule, active = well fitted inhibition curve with a large enough effect; inconclusive = small, poorly fitted or top-dose-only effect; inactive = flat fitted curve, though single readings scatter.

Target: Cruzipain (Trypanosoma cruzi) (UniProt P25779)
Test: qHTS Assay for Promiscuous and Specific Inhibitors of Cruzain (with detergent); also: nearly all actives have a fitted effect of over 40% in size
Details: purified cruzain, Z-FR-AMC fluorescence, 0.01% Triton
Experimental: Cruzain (3.4.22.51) is a cysteine protease from the tropical parasite Trypanosoma cruzi. Dual qHTS experiment was performed against the NCGC compound collection in order to 1) identify novel inhibitors of the enzyme and 2) profile the compound collection for promiscuous inhibitors operating via colloidal aggregation (by performing detergent-free and detergent-containing comparison screens). Cruzain was assayed by the use of fluorogenic coumarin-based substrate Z-FR-AMC: proteolytic cleavage releases AMC, whose fluorescence is measured at 360 nm excitation and 450 nm emission. Purified cruzain was supplied by the labs of Prof. James McKerrow and Brian Shoichet, UC San Francisco.
This assay had 0.01% Triton X-100 concentration. See also releated assay "qHTS Assay for Promiscuous and Specific Inhibitors of Cruzain (without detergent)" with 0.00005% Triton X-100.
See following references for additional details:
Assay Provider: Shoichet, Brian; University of California, San Fancisco
Screening Center PI: Austin, C.P.
Screening Center: NIH Chemical Genomics Center [NCGC]
Buffer: 100 mM Sodium Acetate, pH 5.5, 5 mM DTT, Triton X-100 concentration: 0.01%.
Buffer in columns 3 and 4 as negative control (no enzyme).
Substrate solution: 2 uM final concentration of Z-FR-AMC (catalog number I-1160, Bachem) dispensed throughout the plate.
Enzyme: 1.5 nM Cruzain final concentration in columns 1, 2, 5-48. Column 1 is neutral (100% activity). Column 2 contained titration of covalent inhibitor K11777, starting concentration 1 mM, then 1:2 dilution in duplicate).
Three uL of enzyme or buffer were dispensed to 1536-well Greiner black solid bottom plates. Compounds and controls (23 nL) were transferred via Kalypsys PinTool. The plates were incubated for 15 min at room temperature, and then 1 uL of substrate solution was added to start the reaction. The plates were immediately transferred to and read 4 times every 30 seconds for 2 min on ViewLux High-throughput CCD imager (Perkin-Elmer) using 360 nm excitation and 450 nm emission fluorescence protocol. The fluorescence intensity difference between the third and the first time points (time lapse of 60 seconds) was used to compute reaction progress.
Potency is read from the fitted curve at half-maximal effect.

Cruzipain (Trypanosoma cruzi), sequence (P25779 123-467 limits assumed): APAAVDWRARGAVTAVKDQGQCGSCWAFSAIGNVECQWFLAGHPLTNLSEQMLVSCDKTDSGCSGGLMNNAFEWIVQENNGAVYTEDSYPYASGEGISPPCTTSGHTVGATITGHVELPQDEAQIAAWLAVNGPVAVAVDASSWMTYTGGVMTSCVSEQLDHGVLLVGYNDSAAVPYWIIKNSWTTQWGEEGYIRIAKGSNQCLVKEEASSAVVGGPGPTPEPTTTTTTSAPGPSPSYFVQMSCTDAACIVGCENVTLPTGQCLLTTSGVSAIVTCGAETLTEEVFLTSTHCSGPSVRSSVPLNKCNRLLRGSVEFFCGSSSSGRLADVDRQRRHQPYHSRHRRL

Structure (SMILES) | Potency | max response, negative = inhibition
Cc1cccc(NC(=O)/C(=C\c2ccco2)NC(=O)c2ccccc2)c1 | – | -5.18%
COc1cc(NC(=O)CSc2nc3nc(C)c(Cc4ccc(C)cc4)c(C)n3n2)cc(OC)c1OC | – | -4.19%
Cc1ccccc1CSc1nc2c([nH]c3ccccc32)c(=O)n1C | – | -1.56%
COc1cccc(-c2nnc3n(CCc4ccccc4)c(=O)c4ccccc4n23)c1O | – | -2.72%
NC(=S)N/N=C/c1coc2cc(Cl)ccc2c1=O | – | -8.88%
Cc1ccccc1-c1nc(SCC(=O)N(C)c2ccccc2)c2c(=O)n(C)c(=O)n(C)c2n1 | – | 0.835%
CCOC(=O)c1cc2c(=O)n3ccccc3nc2n(Cc2ccco2)c1=NC(=O)c1ccc(F)cc1 | – | -23.1%
O=C(NCc1ccccc1)C(=O)NCC(c1ccco1)S(=O)(=O)c1ccc(Cl)cc1 (stereo not given) | – | -1.1%
Cc1ccc(S(=O)(=O)NC(=O)COc2ccccc2C)cc1 | – | -0.523%
COc1ccc(NC(=O)CSc2nnc(-c3nnn(-c4ccc(F)cc4)c3C)o2)cc1 | – | -0.381%
COc1ccc(Cl)cc1NC(=O)COC(=O)C(CC(C)C)N1C(=O)C2CC=CCC2C1=O (stereo not given) | 12.6 µM (active) | –
CSc1nn(Cc2cccc(C)c2)c(N)c1S(=O)(=O)c1ccccc1 | – | -5.62%
COc1ccc(Cn2ccn(CC(=O)Nc3cc(C)ccc3C)c(=O)c2=O)cc1 | – | -6.93%
CCN(CC)CCNc1ncnc2c1cnn2-c1cc(Cl)ccc1C | – | 0.243%
Cc1ccc(F)c(NC(=O)CCc2ccccc2)c1 | – | 2.16%
Cc1ccc(C(=O)COC(=O)C(Cc2c[nH]c3ccccc23)NC(=O)c2ccc(Br)cc2)cc1 (stereo not given) | – | -0.996%
COc1cc(OC)c(NC(=O)c2cc(S(=O)(=O)N3CCCC3)cn2C)cc1Cl | – | -0.944%
CC(C)c1ccc(NC(=O)Cn2nnc(C(=O)NCCc3ccccc3)c2N)cc1 | – | 0.0037%
O=C(NCc1ccc2c(c1)CCN2C(=O)c1ccccc1)c1ccccc1 | – | 1.91%
Cc1ccccc1CN1CCC(CNC(=O)c2c(C)oc3ncnc(N4CCCCC4)c23)CC1 | – | 1.4%
CCN(CC)S(=O)(=O)c1nnc(NC(=O)COc2ccccc2Cl)s1 | – | -2.1%
Cc1ccc(SCCC(=O)OCC(=O)Nc2ncc(Cl)cc2Cl)cc1 | 25.1 µM (active) | –
Clc1ccccc1-c1cc(NCCN2CCOCC2)ncn1 | – | 0.682%

Structure (SMILES) | Potency | max response, negative = inhibition
CC(C)Oc1c(Br)cc(Br)cc1/C=N/NC(N)=S | 0.708 µM (active) | –
CCOc1ccc(N(C)S(=O)(=O)c2cc(-c3cnc(C)o3)ccc2OC)cc1 | – | -8.69%
Cc1ccccc1OCc1nc2c3cnn(-c4ccccc4F)c3ncn2n1 | – | -0.812%
Cc1cccc(C(=O)NCC(=O)OCC(=O)N2CC3(C)CC2CC(C)(C)C3)c1 (stereo not given) | 14.1 µM (active) | –
CC(=O)NC1=NN(C(C)=O)C(C)(c2ccc(Cl)s2)S1 (stereo not given) | 28.2 µM (active) | –
Cc1cc(C)cc(NS(=O)(=O)c2ccc(-c3cc(C)no3)s2)c1 | – | -11.1%
CCOC(=O)C1CCN(C(c2ccc(F)cc2)c2sc3nc(-c4ccco4)nn3c2O)CC1 (stereo not given) | – | -3.73%
Nc1cc(=O)nc(SCc2ccccc2)n1Cc1ccco1 | – | -10.9%
CCOc1ccc(-c2nonc2NC(=O)c2oc3ccc(C)cc3c2C)cc1OCC | – | -1.93%
CN(C)c1ccc(-c2nc(NCCN3CCOCC3)c3ccccc3n2)cc1 | – | -4.87%
Cc1ccc(NC(=O)CSc2nnc3[nH]c(=O)cc(C)n23)cc1Cl | – | -1.01%
COc1ccc(OC(C)C(=O)NCCc2nc3ccccc3[nH]2)cc1 (stereo not given) | – | -6.04%
CCn1cc2nc(SCc3cccc(F)c3)n(CCc3ccccc3)c(=O)c2n1 | – | -3.27%
Nc1nc(SCc2ccccc2Cl)n[nH]1 | – | 1.94%
O=C1OC(/C=C/c2ccccc2)=NC/1=C/c1ccco1 | 3.98 µM (active) | –
Cc1cc(C(=O)COC(=O)CNC(=O)c2ccc(F)cc2)c(C)n1Cc1ccco1 | 14.1 µM (active) | –
O=C(CSc1n[nH]c(-c2ccccc2)n1)N1CCCCC1 | – | 2.8%
COC(=O)C(C)N(C#N)c1nc(C)nc(C)n1 (stereo not given) | – | 4.3%
Cc1nn(C(=O)c2c(F)cccc2F)c(C)c1S(=O)(=O)N1CCOCC1 | – | 0.43%
O=C1CCCc2cc(S(=O)(=O)N3CCCC(C(=O)NCc4ccccc4)C3)ccc2N1 (stereo not given) | – | -1.43%
Cc1ccc(C2C=C(c3ccc(Cl)cc3)Nc3nc(NC(=O)CCC(=O)O)nn32)cc1 (stereo not given) | – | 0.942%
COc1cc(NC(=O)Nc2ccc(C)cc2)cc([N+](=O)[O-])c1 | – | -3.61%
